Source: PubChem BioAssay
TrxR1 inh – inhibitors of rat thioredoxin reductase 1; AID 588453; Potency, µM (highest dose often 114 µM), without a hit: top-dose activity change, negative = inhibition, hits mostly inhibitors; recombinant rTrxR1, NADPH fluorescence consumption, selenite substrate; 1% of 390,000 active; O89049; further: potency means the concentration at half of the fitted maximal effect; on the % scale 0 is the no-effect control and ±100 the full control effect; nearly all actives have a fitted effect of over 65% in size
Target sequence (O89049 whole entry, looked up): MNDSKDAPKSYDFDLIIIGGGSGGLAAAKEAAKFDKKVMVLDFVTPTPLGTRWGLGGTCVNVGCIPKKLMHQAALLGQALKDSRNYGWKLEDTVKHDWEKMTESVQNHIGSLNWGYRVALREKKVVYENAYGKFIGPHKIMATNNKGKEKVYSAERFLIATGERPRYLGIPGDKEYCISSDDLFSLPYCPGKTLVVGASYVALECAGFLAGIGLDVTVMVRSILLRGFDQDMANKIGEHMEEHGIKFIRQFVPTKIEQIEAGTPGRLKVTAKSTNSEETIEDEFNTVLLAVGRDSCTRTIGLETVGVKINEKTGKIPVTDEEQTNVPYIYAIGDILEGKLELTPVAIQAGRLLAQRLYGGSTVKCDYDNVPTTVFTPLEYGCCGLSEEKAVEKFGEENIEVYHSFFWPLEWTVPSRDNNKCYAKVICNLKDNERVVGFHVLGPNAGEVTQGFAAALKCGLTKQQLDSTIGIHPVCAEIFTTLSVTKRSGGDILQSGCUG
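Rat TrxR1 (90 nM in the dispensed reagent) was pre-reduced with 400 uM NADPH for 5 min at room temperature, then incubated with compound for 15 min. After 400 uM selenite was added, NADPH fluorescence (Ex 340/Em 450 nm) was followed for 8 min.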
GLP1R ag – GLP-1 receptor (human) agonism; P43220; HEK293 GLP-1R CRE-luciferase, luminescence, 4-6 h; cells express a hypersensitive GLP-1R form; Potency, µM (doses to about 45.6 µM), for inactives: top-dose activation, usual class: activators; 0.007% of 380,000 active; further: potency means the concentration at half of the fitted maximal effect; % of control where 0% means no effect
TrxR1 substrate – substrates of rat thioredoxin reductase 1; 0.01% of 390,000 active; O89049; purified TrxR1 substrate turnover, NADPH consumption readout; Potency, µM (top dose mostly 114 µM), inactives show top-dose activity change, negative = substrate turnover; further: potency means the concentration at half of the fitted maximal effect; on the % scale 0 is the no-effect control and ±100 the full control effect; nearly all actives have a fitted effect of over 50% in size
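Rat TrxR1, dispensed at 90 nM, was prereduced with 400 uM NADPH (final) for 5 min at ~22 deg C, then incubated with compound 15 min before 400 uM selenite. A first-read NADPH fluorescence drop versus no-compound background flagged substrates.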
GLP-1R inv ag – acts as inverse agonist at human GLP-1 receptor. HEK293 GLP-1R CRE-luciferase, luminescence, 24 h; GLP-1R form is constitutively active. Potency, µM (top dose mostly 38.3 µM), for inactives: top-dose activity change, negative = inhibition, actives largely listed as inhibitors. 1.6% of 410,000 active. AID 624417; further: potency means the concentration at half of the fitted maximal effect; on the % scale 0 is the no-effect control and ±100 the full control effect; nearly all actives have a fitted effect of over 55% in size
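qHTS in 1536-well format: reporter HEK293 cells expressing constitutive GLP-1R activity in DMEM + 10% Nu serum, 24 hr with compounds at 37 deg C, luminescence read after 12 min with detection reagent.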
GLP1R cytotox – cytotoxic in the GLP-1 receptor inverse agonist counter-screen. HEK293 cAMP-luciferase reporter cells, luminescence, 24 h. Potency, µM (doses to about 38.3 µM), for inactives: top-dose activity change, negative = inhibition, actives largely listed as inhibitors. 0.13% of 410,000 active. AID 624418;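 further: loss of luciferase light is scored as toxicity; potency means the concentration at half of the fitted maximal effect; on the % scale 0 is the no-effect control and ±100 the full control effect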
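Step one: seed cells (200 cells/uL, DMEM with 10% Nu serum, 1% pen-strep). Step two: 12-hour incubation at 37 deg C. Step three: pin 23 nL compound, incubate 24 hr. Step four: add luciferase reagent, read luminescence 12 min later.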
mIDH1 inhibitor – inhibitors of human mutant IDH1 R132H; O75874; AID 602179; 0.093% of 390,000 active; IDH1-R132H enzyme, NADPH consumption, diaphorase/resazurin fluorescence; Potency, µM (top dose mostly 76.6 µM), for inactives: at the top dose activity change, negative = inhibition, hits mostly inhibitors; further: potency means the concentration at half of the fitted maximal effect; on the % scale 0 is the no-effect control and ±100 the full control effect; nearly all actives have a fitted effect of over 65% in size
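IDH1-R132H (0.5 ug/mL dispensed) in pH 7.5 Tris buffer was preincubated 30 min with compound, then given a substrate mix of 0.016 mM NADPH and 2 mM alpha-KG for 80 min at room temperature; remaining NADPH was read by diaphorase/resazurin fluorescence.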
IDH1 autofl – interferes with resorufin fluorescence in IDH1 counter-screen; inhibition of signal, % at 51.2 µM; 750 tested, under 10 active; Resorufin detection reagent fluorescence interference, cell-free; shares compounds with mIDH1 inhibitor;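 further: 0% = wells with normal resorufin and full inhibition = wells lacking resorufin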
WT IDH1 inh – wild-type IDH1 (human) inhibition counterscreen. WT IDH1 enzyme, NADPH diaphorase/resazurin fluorescence. shares compounds with mIDH1 inhibitor. Potency, µM (highest dose often 115 µM), for the others: at the highest dose activity change, negative = inhibition, usual class: inhibitors. 9% of 750 active;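 further: potency means the concentration at half of the fitted maximal effect; 0% = full WT IDH1 enzyme control and full inhibition = no enzyme wells; nearly all actives have a fitted effect of over 55% in size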
IDH1 R132H conf – mutant IDH1 (human) inhibition, confirmed; shares compounds with mIDH1 inhibitor; IDH1 R132H enzyme, NADPH diaphorase/resazurin fluorescence; Potency, µM (top dose mostly 76.6 µM), for inactives: at the top dose activity change, negative = inhibition, most hits filed as inhibitors; 83% of 750 active; further: potency means the concentration at half of the fitted maximal effect; nearly all actives have a fitted effect of over 50% in size
Numbers without * were called inactive; ? = inconclusive; / = no result given; [ ] = dose if it differs, or a comment. Sampled rows, rich in hits. Any-hit rate of the full collection: about 2.7%. The call rests on the fitted dose curve; in most records, active means well fitted curve in the direction sought with a large enough effect; inconclusive means small, poorly fitted or top-dose-only effect, or another doubt; inactive means no such curve, though single readings can be large; an effect the other way counts as inactive or inconclusive.

SMILES | TrxR1 inh | GLP1R ag | TrxR1 substrate | GLP-1R inv ag | GLP1R cytotox | mIDH1 inhibitor | IDH1 autofl | WT IDH1 inh | IDH1 R132H conf
CC(=O)N1CCC2(CC1)OC(=O)C(C)=C2C(=O)Nc1cccc(Cl)c1C | -11.6% | / | -7.7% | 0.6% | 4.4% | 19.3% | / | / | /
O=C1NC[C@H](Cc2ccccc2)N(C[C@H]2CCCN2C[C@H](Cc2ccccc2)N2C[C@H](Cc3ccccc3)N(CCc3ccccc3)C(=O)C2=O)C1=O | -12.8% | -2.6% | -1.7% | ? | ? | ? | -0.4 | 1.3% | 28.2µM*
O=S(=O)(Nc1ccc(O)c(Sc2nc3ccccc3s2)c1)c1ccc(F)cc1 | 6.5% | 0.5% | -3.3% | ? | -21.0% | ? | / | / | /
CC(=O)N(Cc1cccnc1)c1nc2ccc(F)cc2s1 | 18.7%[57.1 µM] | / | 5.1%[57.1 µM] | 6.5% | 3.5% | 11.6% | / | / | /
CCCN(CCC)CCCNC(=O)c1nn(C)c2c1CS(=O)(=O)c1ccccc1-2 | 0.3% | / | 14.0%[11.4 µM] | 16.1% | 7.1% | 8.6% | / | / | /
CCc1cccc(CC)c1-n1c(SCC(=O)N2CCc3ccccc3C2)nnc1-c1cccnc1 | 9.2% | 0.7% | 0.6% | ? | -22.7% | 52.1µM* | -1.2 | 1.0% | 14.1µM*
COc1cccc(/C=N/Nc2nc(Nc3ccccc3)nc(-n3nc(C)cc3C)n2)c1O | 13.4%[57.1 µM] | -16.9% | 6.9%[57.1 µM] | ? | ? | 4.2% | / | / | /
Cc1cccc(-n2c(SCC(=O)Nc3ccccc3Cl)nc3n[nH]c(C)c3c2=N)c1 | 22.2%[57.1 µM] | / | 2.0%[57.1 µM] | ? | -14.9% | ? | -8.8 | -1.8% | 25.1µM*
CCC(C)Sc1cc(-c2nc3cc(C)ccn3c2NC2CCCCC2)ccc1OC (stereo unspecified) | 9.8% | -4.5% | 30.1% | ? | 13.8% | 7.2% | / | / | /
Cc1ccc(-c2onc(C)c2C)cc1S(=O)(=O)N1CCOc2ccccc21 | 25.3%[57.1 µM] | 12.9% | 4.4%[57.1 µM] | ? | 24.0% | -5.3% | / | / | /
CC(=O)c1cccc(NC(=S)NNC(=O)c2ccc(C)c([N+](=O)[O-])c2)c1 | -22.8% | 6.4% | -8.4% | 22.1% | 5.9% | 0.1% | / | / | /
CCC(C)(C)NC(=O)C(c1ccc(C)o1)N(Cc1cccs1)C(=O)Cn1nnc2ccccc21 (stereo unspecified) | 11.5% | 3.5% | 2.7% | -14.4% | -17.5% | ? | -3.9 | -5.2% | 22.4µM*
O=C(NC1CCCC1)C(c1ccc(O)cc1)N(CC1CCCO1)C(=O)C1COc2ccccc2O1 (stereo unspecified) | 8.9% | -1.0% | 8.8% | -17.1% | -11.2% | 11.4% | / | / | /
Cc1ccc2c(c1)c1c3n2CCN(C(=O)CCl)C3CCC1 (stereo unspecified) | 7.94µM* | -4.9% | 10.4% | ? | 8.4% | 46.5µM* | -1.3 | ? | 15.8µM*
COc1ccc(C2c3c(-c4ccccc4O)n[nH]c3C(=O)N2Cc2ccco2)cc1 (stereo unspecified) | 6.4% | 19.7% | -5.4% | ? | -20.1% | ? | -3.3 | 4.4% | 31.6µM*
Cc1cc(C)nc(NS(=O)(=O)c2ccc(NC(=O)c3nc(SC(C)C)ncc3Cl)cc2)n1 | 2.1% | / | -5.7% | 14.7% | 6.6% | 20.0% | / | / | /
Cc1ccc(CN2CCSc3ccc(C(=O)NCC4CCCO4)cc32)cc1 (stereo unspecified) | -23.6% | 1.7% | 72.0% | ? | 0.0% | -7.0% | / | / | /
